Measured values: the supplement of paper PMC10849652
About 7,900 targets were measured; listed, in parts, are those with a hit and a random draw of the rest. About 0.6% of all pairs of compound and target were hits. A number with no mark means an inactive call.

Key:
Assay in all cases: log2 fold change, soluble protein after heating vs DMSO (PISA); higher = thermal stabilisation; K562 cells, 10 uM, 30 min; active = over 0.2 and 3.5 SD of the protein, either way, in both replicates (recomputed)
[1] = compound: Cc1ccc(NC(=O)c2ccc(CN3CC[C@H](N(C)C)C3)c(C(F)(F)F)c2)cc1Nc1nccc(-c2cncnc2)n1 [bafetinib]
Procedure, shortened: (§1)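 Thermal stability values are relative to control samples and come from duplicates. They are expressed as log2 fold changes. For measurement, K562 cells (2×10^6 cells/mL) received 10 μM compound for 30 min, and aliquots were heated for 3 min over 48°C-58°C, pooled, and extracted at 4°C in PBS with 0.5% NP-40. Soluble protein, the supernatant after 21,000xg for 90 min, was quantified by TMTpro 16plex LC-MS/MS with equalised channel sums.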

[2] = compound: Cc1cccc(CC(=O)N2CCc3c2ccc(-c2cn(C)c4ncnc(N)c24)c3F)n1
Procedure, shortened: as §1

[3] = compound: Cc1cn(-c2cc(NC(=O)c3ccc(C)c(Nc4nccc(-c5cccnc5)n4)c3)cc(C(F)(F)F)c2)cn1 [nilotinib]
Procedure, shortened: as §1

[4] = compound: Cc1nc(Nc2n[nH]c3c2CN(C(=O)N[C@H](CN(C)C)c2ccccc2)C3(C)C)c2sccc2n1
Procedure, shortened: as §1

[5] = compound: Cc1nc(Nc2ncc(C(=O)Nc3c(C)cccc3Cl)s2)cc(N2CCN(CCO)CC2)n1 [dasatinib]
Procedure, shortened: as §1

[6] = compound: Cc1ncc(-c2ccnc(Nc3ccc(S(C)(=O)=O)cc3)n2)n1C(C)C
Procedure, shortened: as §1

[7] = compound: Cn1cc(-c2ccc3c(c2)CCN3C(=O)Cc2cccc(C(F)(F)F)c2)c2c(N)ncnc21
Procedure, shortened: as §1

[8] = compound: Cn1cc(-c2ccc3nnc(C(F)(F)c4ccc5ncccc5c4)n3n2)cn1
Procedure, shortened: as §1

[9] = compound: Cn1cncc1[C@@](N)(c1ccc(Cl)cc1)c1ccc2c(c1)c(-c1cccc(Cl)c1)cc(=O)n2C [tipifarnib]
Procedure, shortened: as §1

[10] = compound: FC(F)(F)c1ccc(/C=C/c2nc(COc3ccc(CCCCn4ccnn4)cc3)co2)cc1 [mubritinib]
Procedure, shortened: as §1

UniProt Q96H55, sequence (Q96H55 whole entry, looked up): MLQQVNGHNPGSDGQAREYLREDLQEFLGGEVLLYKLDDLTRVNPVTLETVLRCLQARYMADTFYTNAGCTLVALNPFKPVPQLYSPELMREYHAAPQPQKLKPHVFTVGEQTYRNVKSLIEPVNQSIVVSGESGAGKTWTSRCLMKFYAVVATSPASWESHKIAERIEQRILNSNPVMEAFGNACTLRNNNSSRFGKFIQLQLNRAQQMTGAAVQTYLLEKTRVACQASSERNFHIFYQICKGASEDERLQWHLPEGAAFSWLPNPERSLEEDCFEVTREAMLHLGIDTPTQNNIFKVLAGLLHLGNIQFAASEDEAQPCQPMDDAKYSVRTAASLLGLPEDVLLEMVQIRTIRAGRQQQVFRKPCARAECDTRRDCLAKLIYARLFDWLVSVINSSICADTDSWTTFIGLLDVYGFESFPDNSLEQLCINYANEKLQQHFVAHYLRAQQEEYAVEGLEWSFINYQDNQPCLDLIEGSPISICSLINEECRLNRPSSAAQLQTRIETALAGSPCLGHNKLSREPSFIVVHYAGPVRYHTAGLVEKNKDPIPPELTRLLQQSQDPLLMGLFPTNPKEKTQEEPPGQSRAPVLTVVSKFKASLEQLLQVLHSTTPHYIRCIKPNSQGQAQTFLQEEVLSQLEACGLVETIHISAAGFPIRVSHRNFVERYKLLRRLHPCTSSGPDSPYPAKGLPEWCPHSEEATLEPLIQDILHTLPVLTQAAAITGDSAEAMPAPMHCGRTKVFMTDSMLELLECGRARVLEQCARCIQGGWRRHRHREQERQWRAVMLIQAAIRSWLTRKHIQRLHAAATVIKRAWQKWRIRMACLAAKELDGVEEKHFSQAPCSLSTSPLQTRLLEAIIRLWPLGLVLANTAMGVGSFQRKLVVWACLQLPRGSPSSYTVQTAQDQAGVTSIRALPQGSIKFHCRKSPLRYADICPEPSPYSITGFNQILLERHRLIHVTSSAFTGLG
UniProt O14524, sequence (O14524 whole entry, looked up): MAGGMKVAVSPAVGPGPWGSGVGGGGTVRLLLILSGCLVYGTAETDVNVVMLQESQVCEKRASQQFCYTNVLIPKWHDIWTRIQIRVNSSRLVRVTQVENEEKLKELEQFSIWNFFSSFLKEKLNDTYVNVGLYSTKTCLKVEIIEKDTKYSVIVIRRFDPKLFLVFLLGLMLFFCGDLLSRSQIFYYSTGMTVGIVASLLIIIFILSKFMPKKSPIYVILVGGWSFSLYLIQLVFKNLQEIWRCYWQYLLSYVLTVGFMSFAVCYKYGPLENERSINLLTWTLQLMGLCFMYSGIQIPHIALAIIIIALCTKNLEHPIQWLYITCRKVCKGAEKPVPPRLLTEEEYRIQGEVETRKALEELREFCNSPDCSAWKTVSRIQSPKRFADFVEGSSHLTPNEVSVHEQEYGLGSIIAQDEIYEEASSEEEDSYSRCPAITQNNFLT
UniProt Q9BRP4, sequence (Q9BRP4 whole entry, looked up): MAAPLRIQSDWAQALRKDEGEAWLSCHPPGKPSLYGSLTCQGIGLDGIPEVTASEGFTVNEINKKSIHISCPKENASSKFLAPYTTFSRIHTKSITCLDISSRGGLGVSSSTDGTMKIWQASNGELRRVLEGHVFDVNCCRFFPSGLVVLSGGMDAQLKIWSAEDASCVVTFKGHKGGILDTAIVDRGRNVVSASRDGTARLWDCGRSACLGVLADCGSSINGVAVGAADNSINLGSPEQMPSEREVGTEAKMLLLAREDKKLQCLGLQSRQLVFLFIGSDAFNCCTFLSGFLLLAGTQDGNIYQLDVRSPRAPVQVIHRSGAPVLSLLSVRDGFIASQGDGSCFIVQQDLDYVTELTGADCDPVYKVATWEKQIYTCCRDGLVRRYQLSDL
UniProt P49757, sequence (P49757 whole entry, looked up): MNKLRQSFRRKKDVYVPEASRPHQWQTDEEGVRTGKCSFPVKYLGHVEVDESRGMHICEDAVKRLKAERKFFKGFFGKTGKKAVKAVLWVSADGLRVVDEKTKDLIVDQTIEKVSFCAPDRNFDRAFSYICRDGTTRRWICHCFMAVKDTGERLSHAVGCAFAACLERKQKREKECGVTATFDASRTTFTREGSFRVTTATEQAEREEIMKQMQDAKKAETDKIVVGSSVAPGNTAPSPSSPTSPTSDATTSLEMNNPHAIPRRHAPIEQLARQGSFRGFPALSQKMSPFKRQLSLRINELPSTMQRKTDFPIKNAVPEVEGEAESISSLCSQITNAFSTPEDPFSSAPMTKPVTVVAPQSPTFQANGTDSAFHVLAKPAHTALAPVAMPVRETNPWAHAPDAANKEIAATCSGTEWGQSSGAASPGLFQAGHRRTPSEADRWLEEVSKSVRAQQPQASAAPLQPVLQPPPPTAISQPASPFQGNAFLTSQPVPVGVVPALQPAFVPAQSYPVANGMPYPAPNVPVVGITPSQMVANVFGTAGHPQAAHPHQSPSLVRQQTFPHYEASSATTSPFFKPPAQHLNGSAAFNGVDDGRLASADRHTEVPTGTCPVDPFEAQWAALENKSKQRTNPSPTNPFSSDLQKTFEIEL
UniProt Q9NWU1, sequence (Q9NWU1 whole entry, looked up): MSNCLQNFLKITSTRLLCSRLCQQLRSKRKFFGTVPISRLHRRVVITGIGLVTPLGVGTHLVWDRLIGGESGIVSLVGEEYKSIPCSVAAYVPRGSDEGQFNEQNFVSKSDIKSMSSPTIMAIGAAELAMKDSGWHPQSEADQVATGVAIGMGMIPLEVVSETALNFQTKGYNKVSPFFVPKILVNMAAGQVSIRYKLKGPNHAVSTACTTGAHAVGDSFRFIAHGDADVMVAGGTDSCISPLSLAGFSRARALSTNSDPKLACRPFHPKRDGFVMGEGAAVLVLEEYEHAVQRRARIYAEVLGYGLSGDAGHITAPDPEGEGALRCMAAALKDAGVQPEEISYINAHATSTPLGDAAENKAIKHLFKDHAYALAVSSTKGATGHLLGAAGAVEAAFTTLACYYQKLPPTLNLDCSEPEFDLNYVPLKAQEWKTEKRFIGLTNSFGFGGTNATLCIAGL
UniProt Q01804, sequence (Q01804 whole entry, looked up): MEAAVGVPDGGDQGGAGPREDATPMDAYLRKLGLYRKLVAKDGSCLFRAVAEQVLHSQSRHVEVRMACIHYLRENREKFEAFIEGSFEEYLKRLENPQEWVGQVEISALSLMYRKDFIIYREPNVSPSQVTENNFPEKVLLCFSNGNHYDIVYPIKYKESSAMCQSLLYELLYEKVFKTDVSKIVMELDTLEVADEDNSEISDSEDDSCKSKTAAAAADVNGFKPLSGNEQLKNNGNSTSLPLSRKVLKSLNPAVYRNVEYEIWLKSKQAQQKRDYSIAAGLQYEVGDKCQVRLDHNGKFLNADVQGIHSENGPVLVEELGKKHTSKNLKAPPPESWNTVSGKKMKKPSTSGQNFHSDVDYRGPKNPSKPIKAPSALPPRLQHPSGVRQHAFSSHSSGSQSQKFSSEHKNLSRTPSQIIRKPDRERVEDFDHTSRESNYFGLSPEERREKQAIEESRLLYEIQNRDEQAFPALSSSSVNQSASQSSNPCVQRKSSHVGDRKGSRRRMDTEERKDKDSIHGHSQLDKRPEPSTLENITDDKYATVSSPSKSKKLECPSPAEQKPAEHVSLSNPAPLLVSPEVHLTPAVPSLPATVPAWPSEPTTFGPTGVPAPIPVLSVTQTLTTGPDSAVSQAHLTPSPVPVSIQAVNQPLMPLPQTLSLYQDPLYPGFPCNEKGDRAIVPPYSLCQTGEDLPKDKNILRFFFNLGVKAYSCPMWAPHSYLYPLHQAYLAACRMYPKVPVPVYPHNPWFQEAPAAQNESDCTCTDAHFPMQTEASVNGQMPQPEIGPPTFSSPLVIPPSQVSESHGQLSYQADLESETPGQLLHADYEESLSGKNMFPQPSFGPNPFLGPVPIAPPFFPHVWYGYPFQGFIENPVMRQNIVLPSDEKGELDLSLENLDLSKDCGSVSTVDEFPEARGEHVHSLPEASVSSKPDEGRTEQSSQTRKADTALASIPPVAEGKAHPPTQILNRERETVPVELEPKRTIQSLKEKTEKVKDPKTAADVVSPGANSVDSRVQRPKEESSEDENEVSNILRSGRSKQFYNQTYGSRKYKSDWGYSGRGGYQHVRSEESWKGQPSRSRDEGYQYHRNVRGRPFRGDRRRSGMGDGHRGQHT
UniProt P48645, sequence (P48645 whole entry, looked up): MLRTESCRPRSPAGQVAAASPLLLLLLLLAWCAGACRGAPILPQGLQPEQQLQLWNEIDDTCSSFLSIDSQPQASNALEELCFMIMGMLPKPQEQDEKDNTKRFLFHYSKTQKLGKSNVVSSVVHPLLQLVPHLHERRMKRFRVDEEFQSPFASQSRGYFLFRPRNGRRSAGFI
UniProt O75323, sequence (O75323 whole entry, looked up): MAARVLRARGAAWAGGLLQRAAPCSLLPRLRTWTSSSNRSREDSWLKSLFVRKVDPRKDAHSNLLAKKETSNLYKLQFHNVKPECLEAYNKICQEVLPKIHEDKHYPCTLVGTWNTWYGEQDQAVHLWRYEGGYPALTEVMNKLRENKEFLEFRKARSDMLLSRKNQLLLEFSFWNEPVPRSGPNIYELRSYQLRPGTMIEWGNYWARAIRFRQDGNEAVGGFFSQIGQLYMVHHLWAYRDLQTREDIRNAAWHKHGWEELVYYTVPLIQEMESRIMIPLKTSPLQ
UniProt Q8N5F7, sequence (Q8N5F7 whole entry, looked up): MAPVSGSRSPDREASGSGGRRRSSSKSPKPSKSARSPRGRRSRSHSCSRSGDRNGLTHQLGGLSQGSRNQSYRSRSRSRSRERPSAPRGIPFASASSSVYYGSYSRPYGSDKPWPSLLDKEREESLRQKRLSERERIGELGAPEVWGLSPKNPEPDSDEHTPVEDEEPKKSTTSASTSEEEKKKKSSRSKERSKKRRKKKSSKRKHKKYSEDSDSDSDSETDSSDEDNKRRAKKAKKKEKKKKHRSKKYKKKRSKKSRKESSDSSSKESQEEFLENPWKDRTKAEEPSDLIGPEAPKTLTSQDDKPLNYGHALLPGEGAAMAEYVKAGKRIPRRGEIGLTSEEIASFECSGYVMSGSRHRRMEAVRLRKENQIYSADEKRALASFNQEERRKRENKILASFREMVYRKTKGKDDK

Target | log2 fold change [1] | log2 fold change [2] | log2 fold change [3] | log2 fold change [4] | log2 fold change [5] | log2 fold change [6] | log2 fold change [7] | log2 fold change [8] | log2 fold change [9] | log2 fold change [10]
NKAP (UniProt Q8N5F7) | -0.016 | -0.081 | 0.059 | -0.792 (active) | 0.086 | 0.015 | -0.033 | -0.253 | -0.138 | -0.169
MRPS6 (UniProt P82932) | 0.062 | 0.159 | -0.146 | 0.062 | -0.02 | -0.009 | 0.007 | 0.148 | -0.106 | 0.112
MYO19 (UniProt Q96H55) | 0.007 | -0.068 | -0.022 | -0.045 | -0.111 | 0.038 | -0.099 | -0.069 | 0.048 | 
NDUFA9 (UniProt Q16795) | -0.019 | 0.033 | -0.056 | 0.005 | -0.127 | 0.012 | 0.002 | -0.007 | -0.033 | 0.223 (active)
OXSM (UniProt Q9NWU1) | -0.063 | -0.034 | 0.029 | -0.002 | 0.031 | -0.015 | 0.029 | 0.021 | -0.009 | 0.023
NDUFB10 (UniProt O96000) | -0.105 | -0.11 | -0.02 | 0.026 | -0.011 | -0.021 | 0.015 | 0.081 | 0.044 | 0.019
NRDC isoform 2 (UniProt O43847) | 0.022 | 0.072 | -0.019 | -0.023 | -0.133 | 0.011 | -0.01 | -0.044 | -0.129 | 0.088
NACC1 (UniProt Q96RE7) | -0.03 | -0.039 | -0.165 | -0.109 | -0.198 | -0.12 | -0.041 | 0.034 | -0.084 | -0.03
NMU (UniProt P48645) | -0.01 | 0.152 | 0.011 | -0.022 | 0.16 | -0.012 | -0.394 | -0.11 | 0.276 | 
MRPS17 (UniProt Q9Y2R5) | 0.264 | -0.01 | -0.314 | 0.067 | -0.122 | -0.012 | -0.052 | 0.035 | -0.088 | 0.179
NIPSNAP2 (UniProt O75323) | 0.02 | -0.012 | 0.082 | -0.003 | 0.05 | -0.033 | 0.185 | 0.025 | -0.058 | 0.041
MRPS15 (UniProt P82914) | 0.126 | 0.159 | -0.33 | 0.056 | -0.046 | 0.07 | 0.05 | 0.032 | -0.105 | 0.172
MLX (UniProt Q9UH92) | -0.022 | 0.094 | -0.11 | -0.01 | 0.008 | -0.11 | -0.054 | -0.097 | -0.122 | -0.061
PAAF1 (UniProt Q9BRP4) | -0.011 | -0.01 | -0.084 | 0.058 | -0.051 | -0.026 | 0.018 | 0.016 | -0.03 | 0.017
OTUD4 (UniProt Q01804) | 0.069 | -0.016 | 0.037 | -0.039 | 0.046 | -0.077 | -0.082 | -0.09 | 0.064 | -0.024
NFATC2IP (UniProt Q8NCF5) | 0.065 | -0.029 | 0.001 | -0.153 | -0.096 | -0.146 | 0.097 | 0.049 | -0.003 | 0.051
MTFR1L (UniProt Q9H019) | -0.1 | 0.305 | 0.014 | -0.32 | -0.167 | -0.038 | 0.07 | 0.001 | -0.062 | 
MYLK (UniProt Q15746) | 0.827 (active) | -0.063 | 0.856 (active) | 0.147 | 0.65 (active) | 0.136 | -0.107 | -0.128 | 0.047 | 0
MSH6 (UniProt P52701) | -0.019 | 0.101 | -0.116 | -0.179 | -0.325 | -0.1 | 0.139 | 0.167 | -0.174 | 0
MRPS2 (UniProt Q9Y399) | 0.191 | 0.175 | -0.119 | 0.019 | -0.026 | -0.062 | 0.043 | 0.035 | -0.074 | 0.14
NEMP1 (UniProt O14524) | -0.147 | 0.065 | -0.186 | 0.004 | -0.009 | 0.003 | -0.007 | -0.025 | 0 | 0.036
NQO1 (UniProt P15559) | 0.025 | 0.365 (active) | -0.001 | 0.003 | -0.033 | -0.022 | 0.049 | 0.291 (active) | -0.089 | 0.025
NDUFA7 (UniProt O95182) | -0.056 | 0.124 | 0.016 | -0.025 | -0.145 | -0.059 | -0.005 | -0.061 | 0.002 | 0.247 (active)
OXSR1 (UniProt O95747) | -0.014 | -0.012 | -0.083 | -0.029 | -0.179 | 0.031 | 0.038 | 0.005 | -0.117 | -0.05
MTOR (UniProt P42345) | -0.018 | 0.014 | -0.158 | 0.068 | -0.166 | -0.069 | 0.004 | 0.037 | -0.12 | 0.068
NELFA (UniProt Q9H3P2) | -0.145 | 0.027 | 0.032 | -0.311 | -0.112 | -0.152 | 0.015 | 0.018 | -0.141 | -0.034
MRPS5 (UniProt P82675) | 0.153 | 0.159 | -0.287 | 0.118 | -0.073 | 0.067 | 0.039 | 0.087 | -0.13 | 0.22
NA, A0A0B4J2A0 | -0.066 | 0.024 | 0.035 | -0.024 | -0.111 | 0.006 | 0.025 | -0.015 | 0.007 | -0.011
MKNK1 (UniProt Q9BUB5) | 0.088 | 0.057 | 0 | 0.059 | -0.115 | -0.04 | 0.117 | -0.183 | -0.101 | 0.03
NUMB (UniProt P49757) | -0.013 | 0.022 | -0.05 | -0.078 | 0.017 | -0.12 | 0.063 | -0.008 | 0.059 | -0.053
